Data as given in PubChem BioAssay AID488969 (Vanderbilt High Throughput Screening Facility, 2010).
The full ranking holds about 110,000 compounds; the median of “z-score” is about -0.1, and the highest 2% start at about 2. The sample as a whole holds a higher share of the highest values than the screen did. Activity calls are given as the source filed them.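 Rule for the calls: active = z-score in the third read window above 3 or below -3; inactive = the rest.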

molecular target: Metabotropic glutamate receptor 8 (Rattus norvegicus) (UniProt P70579); experiment: rat mGluR8 modulators via GIRK flux, primary screen, cell-based, thallium flux, HTS (AID 488969); details: HEK293 rat mGluR8, GIRK (G protein-gated inwardly rectifying potassium channel) thallium flux, FluoZin2; at 10 µM; stronger effect = higher value; submaximal glutamate (EC20) added with thallium
Sequence (P70579 whole entry, looked up): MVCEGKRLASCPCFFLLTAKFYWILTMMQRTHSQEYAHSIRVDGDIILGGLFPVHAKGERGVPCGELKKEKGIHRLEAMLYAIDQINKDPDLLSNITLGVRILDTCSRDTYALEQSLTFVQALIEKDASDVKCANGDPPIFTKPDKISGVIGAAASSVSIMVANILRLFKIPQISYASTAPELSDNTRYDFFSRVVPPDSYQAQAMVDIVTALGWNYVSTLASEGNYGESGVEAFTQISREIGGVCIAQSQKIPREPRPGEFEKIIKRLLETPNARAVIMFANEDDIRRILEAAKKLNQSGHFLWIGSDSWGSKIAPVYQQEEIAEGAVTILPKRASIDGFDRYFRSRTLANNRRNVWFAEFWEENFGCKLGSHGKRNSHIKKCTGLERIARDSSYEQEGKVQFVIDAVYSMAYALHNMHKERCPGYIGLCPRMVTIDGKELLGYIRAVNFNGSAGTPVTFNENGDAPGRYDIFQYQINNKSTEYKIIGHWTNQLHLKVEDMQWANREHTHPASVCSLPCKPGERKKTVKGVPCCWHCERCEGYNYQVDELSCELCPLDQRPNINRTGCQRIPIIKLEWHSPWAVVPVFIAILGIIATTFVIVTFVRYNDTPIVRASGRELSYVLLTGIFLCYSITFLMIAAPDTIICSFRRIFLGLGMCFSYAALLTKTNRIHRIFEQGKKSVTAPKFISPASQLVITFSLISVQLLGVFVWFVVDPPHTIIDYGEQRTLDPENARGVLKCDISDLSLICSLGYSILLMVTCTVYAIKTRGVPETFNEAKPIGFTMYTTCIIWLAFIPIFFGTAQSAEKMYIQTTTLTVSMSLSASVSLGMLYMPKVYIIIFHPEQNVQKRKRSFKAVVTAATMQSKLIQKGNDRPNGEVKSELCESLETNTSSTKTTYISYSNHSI

SMILES | z-score
CC(C)CNS(=O)(=O)c1ccc(OCC(=O)Nc2ccc3c(c2)OCO3)c(Cl)c1 | -0.19
COc1ccccc1-n1c(CCn2nc(C)c(Br)c2C)n[nH]c1=S | -0.472
CCCOc1ccccc1N/C(=N/c1nc(C)cc(C)n1)NC(=O)COc1ccc(OC)cc1 | 0.266
Clc1ccc(-c2cc(-c3nnc4n3CCCCC4)c3ccccc3n2)cc1 | 2.08
OC(CN1C2=NCCCN2c2ccccc21)c1ccc(Cl)cc1 (centres undefined) | 0.782
CCOC(=O)/C(C(N)=NC(C)C)=C(\O)c1ccccc1 | 0.0345
O=C(NC(=S)NCc1ccc(-c2nc3ccccc3s2)cc1)c1ccco1 | 2.52
COc1ccc(Cl)cc1NC(=O)CN(C)C1CCCCC1 | 0.225
CCOC(=O)Cc1csc(NC(=O)c2ccc(OC)c(OC)c2)n1 | 0.0105
Cc1ccc(C)c(NS(=O)(=O)c2cc(C(=O)NCc3ccco3)ccc2C)c1 | -0.408
N=c1sccn1CC(=O)Nc1cc(Cl)ccc1Oc1ccccc1 | 1.02
CCN(CC)CCCN1C(=O)c2oc3ccccc3c(=O)c2C1c1cccs1 (centres undefined) | 13.2 (active)
O=C(CSc1nnc(-c2ccc(OC(F)F)cc2)o1)NC(=O)NCc1ccco1 | -0.253
CCCc1cc(=O)[nH]c(SCC(=O)NC(=O)OCC)n1 | -0.0127
C=CCn1c(Oc2cc(C)ccc2C)nc2c1c(=O)n(C)c(=O)n2C | 0.128
COC(=O)c1ccc(C)c(NC(=O)Cc2coc3cc(OC)ccc23)c1 | 0.022
CC(C)C[C@H](NC(=O)NCCc1ccc(Cl)cc1)C(=O)O | 2.58
C=CCc1ccccc1OCC(O)CN1CCN(c2ccccc2F)CC1 (centres undefined) | 0.0351
O=C(Cc1ccc(Cl)cc1)Nc1ccc(N2CCN(C(=O)c3ccco3)CC2)cc1 | 0.107
Cc1ccn2c(C(=O)N/N=C/c3ccc(CNC(=O)C(=O)Nc4ccc(C)c(C)c4)o3)c(C)nc2c1 | 0.623
Cn1cccc1C(=O)N1CCN(c2cccc(C(F)(F)F)c2)CC1 | -0.386
O=c1cc(NCc2ccco2)c2ccccc2o1 | -0.304
Cc1ccc(C(=O)N2CCN(c3ccc([N+](=O)[O-])c(N4CCOCC4)c3)CC2)cc1 | -0.394
COc1ccc(CN2C(=O)c3ccccc3C(/C=N\OCc3ccc(F)cc3)C2=O)cc1 (centres undefined) | 0.722
Oc1c(CN2CCc3ccccc3C2)cc(Cl)c2cccnc12 | 2.72
O=C(O)C1CCCCC1C(=O)NCc1cn2ccccc2n1 (centres undefined) | -0.352
COc1ccc(-c2nnc(SCc3nnc(-c4ccc(Cl)cc4)o3)n2-c2ccccc2)cc1 | -1.79
CCN(CC)CC(=O)Nc1ccc2c(c1)Nc1ccccc1CC2 | 2.49
CCn1cc(C(=O)OCC(=O)c2cc(C)n(-c3ccccc3F)c2C)c(=O)c2ccc(C)nc21 | -0.711
